SMILES strings stand for the structures. Several values for one entry are separate records, joined by “and”; a condition that tells them apart may be missing. Equal values may be shown once. Records with an inconclusive call do not appear. Activity calls are given as the source filed them. Unless noted, calls come from the whole dose curve; as a rule, active = well fitted curve in the direction sought with a large enough effect in the repeat runs; inconclusive = weak or mixed curves; inactive = no such curve, though single readings can be large; an effect the other way counts as inactive or inconclusive.

Experiment [1] in a line: qHTS assay for small molecule agonists of the p53 signaling pathway (AID 651631; calls by dose curve; note: nearly all actives have a fitted effect of over 15% in size). The essentials: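 Read-out is beta-lactamase FRET fluorescence measured 2 h after substrate addition at room temperature, in HCT-116 cells with a p53 response element-driven reporter exposed to compounds for 16 h at 37 °C.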
Experiment [2] is described as follows: qHTS assay for small molecules that induce genotoxicity in human embryonic kidney cells expressing luciferase-tagged ATAD5 (AID 651632). Note: nearly all actives have a fitted effect of over 15% in size. In outline: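 Genotoxicity read-out via ATAD5-luciferase: HEK293T cells, 16 hr compound incubation at 37C, Amplite detection.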
The nature of experiment [3]: qHTS assay for small molecule agonists of the p53 signaling pathway - cell viability (AID 651633; calls by dose curve;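 note: p53RE-bla HCT reporter cells with a stable beta-lactamase p53 reporter; nearly all actives have a fitted effect of over 30% in size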). In outline:
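Viability counter-read: CellTiter-Glo luminescence (30 min, room temperature) in the same p53RE-bla plates. These plates had been exposed to compounds for 16 h at 37 C.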

The nature of experiment [4]: qHTS assay for small molecules that induce genotoxicity in human embryonic kidney cells expressing luciferase-tagged ATAD5 - cell viability (AID 651634; calls by dose curve; note: nearly all actives have a fitted effect of over 25% in size). In outline: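 Live-cell protease activity (CellTiter-Fluor, fluorescence) indicates viability. HEK293T cells with luciferase-tagged ATAD5; 15.5 hr compound treatment at 37C.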
A short description of experiment [5]: qHTS assay for small molecule disruptors of the mitochondrial membrane potential - cell viability (AID 720634; calls by dose curve;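 note: human HepG2 liver cancer cells; nearly all actives have a fitted effect of over 20% in size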). In outline: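 Human hepatoma HepG2 cells were treated for 1 hr with test chemicals, then given m-MPI dye and CellTiter-Glo. Cell viability reflects luminescence proportional to cellular ATP.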
Experiment [6] in a line: qHTS assay for small molecule disruptors of the mitochondrial membrane potential (AID 720635). Note: potency is the fitted concentration of half-maximal effect. The essentials:
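Mitochondrial membrane potential tracked with Mito-MPS dye, red aggregates (ex 540/em 590 nm) against green monomers (ex 490/em 535 nm). Compound treatment 1 hr at 37C, dye 30 min in HepG2.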

The nature of experiment [7]: qHTS assay to test for compound auto fluorescence at 590 nm (red) in HepG2 cells (AID 720674). In outline: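 1 hr compound incubation on HepG2 cells, 37 C, 5% CO2; plate read ex 540 nm / em 590 nm; intensities reported as Rose Bengal sodium equivalents.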
The nature of experiment [8]: qHTS assay to test for compound auto fluorescence at 535 nm (green) in HepG2 cells (AID 720675).
The nature of experiment [9]: qHTS assay to test for compound auto fluorescence at 460 nm (blue) in HEK293 cells (AID 720678). In outline: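 Triamterene serves as the blue fluorophore standard. Compound signal at 405/460 nm is read in HEK293 wells (2,000 cells, 10% dialyzed FBS) after overnight treatment at 37C.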
The nature of experiment [10]: qHTS assay to test for compound auto fluorescence at 590 nm (red) in HEK293 cells (AID 720679). In outline:
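We plated HEK293 cells in 10% dialyzed FBS medium, let them adhere for 4-5 hr, then added 23 nL compound. Overnight at 37C and 5% CO2 preceded fluorescence measurement at 540/590nm.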

Experiment [11] can be described thus: qHTS assay to test for compound auto fluorescence at 535 nm (green) in HEK293 cells (AID 720680).
Experiment [12] can be described thus: qHTS assay to test for compound auto fluorescence at 460 nm (blue) in HEK293 cell free culture (AID 720681). The essentials:
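Blue fluorescence (Ex 405/Em 460 nm, triamterene-equivalent) was read immediately after pin transfer of compound or DMSO into medium (DMEM, 10% FBS) without cells.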

Experiment [13] in a line: qHTS assay to test for compound auto fluorescence at 535 nm (green) in HEK293 cell free culture (AID 720682). In outline:
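Fluorescein serves as the green reference fluorophore; each compound's intrinsic emission at 535 nm (excitation 485 nm) is reported as an equivalent amount of that dye, measured in serum-containing DMEM without cells.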

Experiment [14] can be described thus: qHTS assay to test for compound auto fluorescence at 590 nm (red) in HEK293 cell free culture (AID 720683). In outline: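 Red-channel autofluorescence of compounds in culture medium (DMEM, 10% FBS), no cells, measured at 540/590 nm. Rose Bengal sodium is the reference fluorophore for equivalence.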
The nature of experiment [15]: qHTS assay to test for compound auto fluorescence at 590 nm (red) in HepG2 cell free culture (AID 720684). In outline: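 Steps: dispense MEM/10% FBS medium, no cells; pin compound or DMSO vehicle; read red channel, Ex/Em 540/590 nm. Output given as Rose Bengal sodium equivalents.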
Experiment [16] is described as follows: qHTS assay to test for compound auto fluorescence at 535 nm (green) in HepG2 cell free culture (AID 720686).
In experiment [17] the target is Glucocorticoid receptor (Homo sapiens) (UniProt P04150). The experiment in a line: qHTS assay to identify small molecule agonists of the glucocorticoid receptor (GR) signaling pathway (AID 720691; active = well fitted activation curve with a large enough effect in the signal ratio in the repeat runs, not every such curve was filed as active; the % refers to the signal ratio). The settings on record: GR-bla HeLa, beta-lactamase reporter ratio, 18 h; activation: at 62.4 µM (top of the series). In outline: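 Beta-lactamase reporter activity, read as fluorescence intensity, was measured in GR-bla HeLa cells exposed to compounds for 18 h at 37 C and then loaded with LiveBLAzer B/G FRET substrate for 2 h at room temperature.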
Glucocorticoid receptor (Homo sapiens), sequence (P04150 whole entry, looked up): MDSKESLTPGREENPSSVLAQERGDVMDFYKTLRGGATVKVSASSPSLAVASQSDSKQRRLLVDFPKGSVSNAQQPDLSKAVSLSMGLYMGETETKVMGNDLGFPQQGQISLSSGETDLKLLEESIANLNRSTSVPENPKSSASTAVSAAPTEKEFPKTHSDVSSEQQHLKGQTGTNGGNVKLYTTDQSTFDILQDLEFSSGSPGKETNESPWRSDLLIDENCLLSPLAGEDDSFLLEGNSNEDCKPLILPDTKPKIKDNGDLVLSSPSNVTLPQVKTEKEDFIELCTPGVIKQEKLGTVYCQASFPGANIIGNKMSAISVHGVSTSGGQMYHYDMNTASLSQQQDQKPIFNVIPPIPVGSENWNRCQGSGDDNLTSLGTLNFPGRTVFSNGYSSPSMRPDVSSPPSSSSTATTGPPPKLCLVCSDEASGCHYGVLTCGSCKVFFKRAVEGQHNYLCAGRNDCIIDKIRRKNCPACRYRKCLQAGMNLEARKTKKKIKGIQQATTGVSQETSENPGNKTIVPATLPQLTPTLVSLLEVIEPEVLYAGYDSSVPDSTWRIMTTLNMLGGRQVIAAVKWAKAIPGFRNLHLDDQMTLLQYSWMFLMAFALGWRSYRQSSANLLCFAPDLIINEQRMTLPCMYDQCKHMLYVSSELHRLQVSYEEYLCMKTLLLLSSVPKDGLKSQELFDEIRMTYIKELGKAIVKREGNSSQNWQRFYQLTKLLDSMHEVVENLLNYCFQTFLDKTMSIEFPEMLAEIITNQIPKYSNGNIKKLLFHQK

For experiment [18] the target is unchanged. The experiment in a line: qHTS assay to identify small molecule antagonists of the glucocorticoid receptor (GR) signaling pathway (AID 720692; active = well fitted inhibition curve with a large enough effect in the signal ratio in the repeat runs, not every such curve was filed as active; the % refers to the signal ratio; note: potency is the fitted concentration of half-maximal effect). The essentials: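 Fluorescence from cleaved LiveBLAzer B/G FRET substrate reports GRE-driven beta-lactamase in HeLa cells; compounds are tested against 5 nM dexamethasone (final) over 18 h at 37 C, substrate incubation 2 h at room temperature.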

A short description of experiment [19]: qHTS assay to test for compound auto fluorescence at 460 nm (blue) in HepG2 cell free culture (AID 720685). In outline:
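Compound (23 nL) or DMSO pinned into cell-free MEM with 10% FBS; blue fluorescence read at 405/460 nm excitation/emission, expressed as auto-fluorescence equivalency to triamterene.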

The nature of experiment [20]: qHTS assay to test for compound auto fluorescence at 460 nm (blue) in HepG2 cells (AID 720687). In outline:
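Blue-channel autofluorescence (Ex/Em 405/460 nm, triamterene-equivalent) was measured after 1 hr compound exposure at 37 C, 5% CO2. Cells were HepG2, plated overnight at 37 C in MEM plus 10% FBS.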

As to `O=C(O)c1ccc2c(c1)C(=O)OC2=O`, the Potency entry in experiment [1], in experiment [3], in [4], in experiment [5], in [6] and in [17] was “inactive” in each case. The Potency result in experiment [18] is “inactive”. For the same compound, the outcome in experiment [2], in experiment [7], in [8], in [9], in experiment [10] and in [11] was inactive. In addition, the compound was classed as inactive in experiment [12], in experiment [13], in experiment [14], in experiment [15] and in [16].

Regarding `CN(C)CCOCCN(C)C`, the Potency result in experiment [1], in experiment [3], in experiment [4], in experiment [5], in experiment [17] and in experiment [18] was “inactive” throughout. Also, the compound was called inactive in experiment [2], in experiment [7], in experiment [8], in experiment [9], in [10] and in experiment [11]. Also, the result in experiment [12], in [13], in experiment [14], in experiment [15], in [19] and in experiment [16] was inactive. Moreover, in experiment [20], the outcome was inactive.

In the case of `CC1CCC2CC1C2(C)C` (stereo not given), the Potency entry in experiment [1], in experiment [3], in [4], in experiment [5], in experiment [17] and in experiment [18] was “inactive” in each case. Moreover, the call in experiment [2], in experiment [7], in experiment [8], in experiment [9], in [10] and in [11] was inactive. Further, the compound was classed as inactive in experiment [12], in experiment [13], in [14], in experiment [15], in experiment [16] and in experiment [20].

Regarding `O=P(OC(CCl)CCl)(OC(CCl)CCl)OC(CCl)CCl`, the Potency result in experiment [1], in experiment [3], in experiment [4], in [5] and in experiment [17] was “inactive” throughout. For the same compound, the outcome in experiment [2], in [7], in experiment [8], in experiment [9], in experiment [10] and in [11] was inactive. For the same compound, the compound was called inactive in experiment [12], in experiment [13], in experiment [14], in [15], in [19] and in experiment [16]. Besides, the call in experiment [20] was inactive. Also, the Potency in [6] is 61.1 µM (active); in [18], 21.8 µM (active) and 30.9 µM (active).

As to `CCCCCCCC(=O)OC`, the Potency entry in experiment [1], in [3], in experiment [4] and in experiment [5] was “inactive” throughout. Further, the outcome in [2], in [7], in experiment [8], in [9], in experiment [10] and in [11] was inactive. The compound was classed as inactive in experiment [12], in experiment [13], in [14], in [15], in [19] and in experiment [16]. Further, the compound was called inactive in experiment [20].

In the case of `c1ccc2c(c1)ccc1ccccc12`, the Potency entry in experiment [1], in [3], in experiment [4], in [5], in experiment [17] and in [18] was “inactive” each time. The result in experiment [2], in experiment [7], in [8], in experiment [9], in [10] and in experiment [11] was inactive. In addition, the compound was called inactive in experiment [12], in experiment [13], in experiment [14], in experiment [15], in [16] and in experiment [20].

Take `Fc1ccc(Br)cc1`: the Potency result in [1], in [3], in experiment [4], in experiment [5], in experiment [6] and in [17] was “inactive” each time. For the same compound, the Potency entry in experiment [18] was “inactive”. The outcome in experiment [2], in experiment [7], in experiment [8], in experiment [9], in experiment [10] and in experiment [11] was inactive. In addition, the call in [12], in experiment [13], in experiment [14], in [15], in experiment [19] and in [16] was inactive. Moreover, the call in experiment [20] was inactive.
